Screening results deposited in PubChem BioAssay by National Center for Advancing Translational Sciences (NCATS).
TDP1 cell noCPT = qHTS for Inhibitors of human tyrosyl-DNA phosphodiesterase 1 (TDP1): qHTS in cells in absence of CPT; DT40 Tdp1-/- hTDP1 cells, no CPT, ATP luminescence, 48 h; Potency, µM (top dose mostly 46.2 µM), without a hit: at the top dose activity change, negative = growth inhibition, hits mostly inhibitors; 420,000 compounds, 15% hits; note: potency is the fitted concentration of half-maximal effect; nearly all actives have a fitted effect of over 55% in size
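No-CPT arm: Tdp1-/-;hTDP1 DT40 cells (400/well) plus compounds, incubated ≥48 hr at 37 °C. Readout CellTiter-Glo luminescence.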
ELG1 DNA repair = inhibitors of ELG1-dependent DNA repair in HEK293T cells; HEK293T ELG1-luciferase reporter, luminescence, 16 h; DNA damage induced by 5-fluorouridine; Potency, µM (top dose mostly 46.1 µM), for the others: at the top dose activity change, negative = inhibition, usual class: inhibitors; 330,000 compounds, 2.3% hits; note: potency is the fitted concentration of half-maximal effect; nearly all actives have a fitted effect of over 55% in size
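Luminescence from the luciferase reporter, measured 30 min after ONE-Glo reagent at room temperature, was the read-out. Beforehand, 2,000 cells per well were exposed for 16 hr at 37 °C to 5-fluorouridine together with compound or vehicle.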
RORgamma inh = blocks mouse ROR gamma transcriptional activity | 310,000 compounds, 5.4% hits | Drosophila S2 Gal4-RORgamma UAS-luciferase reporter, 20 h | P51450 | Potency, µM (highest dose often 53.6 µM), for the others: at the top dose activity change, negative = inhibition, hits mostly inhibitors; note: potency is the fitted concentration of half-maximal effect; nearly all actives have a fitted effect of over 60% in size
Target sequence (P51450 whole entry, looked up, the tested form may be a part): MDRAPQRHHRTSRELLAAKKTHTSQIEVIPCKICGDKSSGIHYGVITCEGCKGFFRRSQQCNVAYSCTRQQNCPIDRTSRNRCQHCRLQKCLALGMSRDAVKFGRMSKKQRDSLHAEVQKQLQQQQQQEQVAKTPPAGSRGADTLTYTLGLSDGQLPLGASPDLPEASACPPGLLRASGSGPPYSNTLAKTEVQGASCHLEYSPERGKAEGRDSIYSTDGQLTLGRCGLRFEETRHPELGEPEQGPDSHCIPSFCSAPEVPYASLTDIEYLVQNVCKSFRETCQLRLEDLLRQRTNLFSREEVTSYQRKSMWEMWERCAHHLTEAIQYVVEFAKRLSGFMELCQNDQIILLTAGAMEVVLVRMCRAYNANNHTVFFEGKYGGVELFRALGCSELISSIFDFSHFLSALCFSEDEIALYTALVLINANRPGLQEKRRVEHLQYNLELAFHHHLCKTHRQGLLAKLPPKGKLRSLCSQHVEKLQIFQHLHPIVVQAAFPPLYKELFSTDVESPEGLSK
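ROR gamma transcriptional activity was tracked as Gal4-UAS luciferase output in stably transfected Drosophila Schneider cells, with compound added 1 hr before 700 uM copper sulfate induction and a 20 hr ambient-temperature incubation.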
VP16 counter = counter-screen for ROR gamma inhibitors: Gal4-VP16 reporter | Drosophila S2 Gal4-VP16 UAS-luciferase, luminescence, 20 h | 310,000 compounds, 3.5% hits | Potency, µM (titrated, usually from 53.6 µM), for the others: at the top dose activity, negative = inhibition, usual class: inhibitors | AID 2546;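 note: Gal4-VP16 expression switched on by copper sulfate through the metallothionein promoter; potency is the fitted concentration of half-maximal effect; nearly all actives have a fitted effect of over 50% in size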
DT40 TDP1 CPT = DT40-hTDP1 cell growth loss with CPT; 420,000 compounds, 12% hits; chicken DT40 Tdp1-/-;hTDP1 cells + 20 nM CPT, ATP luminescence, 48 h; Potency, µM (series often up to 46.2 µM), for the others: top-dose activity change, negative = growth inhibition, actives largely listed as inhibitors; note: potency is the fitted concentration of half-maximal effect; nearly all actives have a fitted effect of over 55% in size
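Cell growth measured by CellTiter-Glo luminescence after a minimum 48 h, 37 C compound exposure with 20 nM CPT in Tdp1-knockout DT40 cells stably expressing hTDP1, seeded 400/well; qHTS titration format.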
IL-1B inflam inh = blocks inflammasome-driven IL-1 beta release | THP-1 LPS/ATP IL-1B secretion, AlphaLISA, 16 h; hits give low values | activity change, % at 57.5 µM | 360,000 compounds, 4.7% hits; in the data active = activity change below about -50%; inconclusive = mostly about -30% to -49%
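Secreted IL-1B measured by AlphaLISA bead assay after 16 h compound exposure of THP-1 cells; compounds (final up to 57.5 uM) added 1 h before LPS (250 ng/mL) and ATP (1.25 mM) stimulation; lower signal means less secretion.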
Numbers without * were called inactive; ? = inconclusive; . = no result given. The list is not random: actives were taken first. Their share in the collection is about 21%. Unless noted, calls come from the whole dose curve; as a rule, active = well fitted curve in the direction sought with a large enough effect; inconclusive = small, poorly fitted or top-dose-only effect, or another doubt; inactive = no such curve, though single readings can be large; an effect the other way counts as inactive or inconclusive. % is set by controls: 0 for no effect and ±100 for the full control effect.

SMILES	TDP1 cell noCPT	ELG1 DNA repair	RORgamma inh	VP16 counter	DT40 TDP1 CPT	IL-1B inflam inh
COc1ccc(C2C(C#N)=C(N)Nc3onc(C(C)(C)C)c32)c(OC)c1 (stereo unspecified)	18µM*	-15%	37%	-4%	?	-30
CCCNC(=O)c1c2c(nc3ccccc13)C(=O)N(C1CCCCC1)C2	-21%	.	.	.	-3%	.
CC(C)NC(=S)N1CCC(Cc2ccccc2)CC1	?	-3%	1.1µM*	-20%	?	-10
COc1ccc(-c2nnc3n2N=C(c2ccc(OC)cc2OC)CS3)cc1	.	.	?	-12%	.	.
C/C(N)=C(/C#N)C(=O)CSc1nc2cc(Cl)ccc2s1	-21%	?	?	?	?	0
COc1ccccc1S(=O)(=O)N(C)C[C@@H]1Oc2ncc(-c3ccc(C)cc3)cc2C(=O)N([C@H](C)CO)C[C@@H]1C	16µM*	.	.	.	?	-13
CCCCN(CC)CCNC(=O)CN1C(=O)COc2ccc(S(=O)(=O)N3CCCC3)cc21	-21%	28%	-1%	-13%	-1%	-5
O=C(CCC(=O)Nc1ccccc1)NNC(=O)C(c1ccccc1)c1ccccc1	-18%	?	17%	-5%	-5%	-1
CCOC(=O)c1c(-c2ccco2)csc1NC(=O)COC(=O)c1cnccn1	?	3%	.	.	-2%	-8
CC(NC(=O)/C=C/c1cnc2ccccc2n1)C12CC3CC(CC(C3)C1)C2 (stereo unspecified)	18µM*	?	12%	?	?	-13
OCCCNc1c2c(nc3cc(-c4ccc(Cl)cc4)nn13)CCC2	?	-13%	-22%	-10%	-30%	?
NNC(=O)c1sc(-c2ccc(Cl)cc2)cc1N	-7%	?	34%	?	-11%	-78*
CC(CCc1ccccc1)NC(=O)CCC1CCCC1 (stereo unspecified)	-21%	.	.	.	6%	-3
Cc1ccsc1/C=N/n1c(-c2cccnc2)n[nH]c1=S	12%	-1%	11µM*	-19%	-5%	-2
CC1CCCN(S(=O)(=O)c2ccc(C(=O)Nc3nnc(C4CC4)o3)cc2)C1 (stereo unspecified)	?	-30%	0.22µM*	1µM*	18µM*	83
CSc1cccc(NC(=O)CN(C)S(=O)(=O)c2cnc[nH]2)c1	1%	3%	23%	-3%	-2%	27
COc1ccc(-c2csc(NC(=O)CSc3nnc(Nc4ccccc4C)s3)n2)cc1	6.5µM*	?	-33%	8%	6.5µM*	20
COc1ccc2cc(CN(C(=O)Nc3ccccc3OC)C3CCCC3)c(=O)[nH]c2c1	?	?	15%	-13%	?	?
OC(c1ccc(F)cc1)c1nc(-c2csc3ccccc23)cs1 (stereo unspecified)	26µM*	.	.	.	18µM*	-19
O=C(NCCc1ccccc1)C(c1cccs1)N(C(=O)CCl)c1ccc(Cl)cc1 (stereo unspecified)	1.6µM*	18µM*	?	?	1.8µM*	-98*
CCOC(=O)c1cc(-c2ccccc2)sc1NC(=O)C(C)C	?	-25%	?	6%	-30%	-22
Cc1ccccc1Cn1c(C)c(C(=O)NCc2cccc(Cl)c2)sc1=O	?	.	.	.	-27%	?
CC(=O)c1cccc(NC(=O)Cc2ccc(NC(=O)N3CCCCc4ccccc43)cc2)c1	16µM*	.	.	.	?	.
COc1ccc(NC(=O)Cn2c(=O)sc3ccccc32)cc1	-18%	2%	4%	-10%	1%	5
CC(=O)c1cccc(S(=O)(=O)N2CCCC(c3nc4c(nnn4Cc4ccc(C)cc4)c(=O)[nH]3)C2)c1 (stereo unspecified)	-28%	?	14%	-15%	?	-55*
CC1(C(=O)Nc2ccc3c(c2)OCCO3)CCN1Cc1ccccc1OC(F)F (stereo unspecified)	?	.	.	.	?	10
